The campaign covered roughly 5,500 compounds. About 2,000 (36%) were called active. Inconclusive results (about 18%) are left out. No stated cut-off is given here; in the data, active means normalized growth mostly below about 0.91 (no sharp cut-off); inconclusive means no clear call, values can overlap the other calls; inactive means mostly above about 0.92. Some of the results follow.
Test: chemical genetic growth profiling, strain panel (AID 1159580);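 further: tested at 20 µM; growth read once vehicle control cultures reached saturation at 30 °C; 1 = growth at the plate median or of vehicle wells; lower values mean less growth of the strain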
Conditions: growth OD

Measured: normalized growth

CCCCOC(=O)c1ccc(N)cc1
inactive: S. cerevisiae deletion strains, locus YJR075W, strain HOC1, hits give low values 0.888 | S. cerevisiae deletion strains, locus YKL009W, strain mrt4, hits give low values 0.946 | S. cerevisiae deletion strains, locus YKL068W, hits give low values 0.962 | S. cerevisiae deletion strains, locus YKL085W, strain MDH1 (second series), hits give low values 0.961 | S. cerevisiae deletion strains, locus YKL085W, strain MDH1, hits give low values 0.961 | S. cerevisiae deletion strains, locus YKL190W, strain CNB1, hits give low values 0.975 | S. cerevisiae deletion strains, locus YLR039C, strain RIC1, hits give low values 0.783 | S. cerevisiae deletion strains, locus YLR058C, strain SHM2, hits give low values 0.979 | S. cerevisiae deletion strains, locus YLR102C, strain apc9, hits give low values 0.955 | S. cerevisiae deletion strains, locus YLR113W, strain HOG1, hits give low values 0.954 | S. cerevisiae deletion strains, locus YLR262C, strain YPT6, hits give low values 0.775 | S. cerevisiae deletion strains, locus YLR330W, strain CHS5, hits give low values 0.947 | S. cerevisiae deletion strains, locus YLR357W, strain rsc2, hits give low values 0.942 | S. cerevisiae deletion strains, locus YLR384C, strain iki3, hits give low values 0.946 | S. cerevisiae deletion strains, locus YML016C, strain PPZ1, hits give low values 0.981 | S. cerevisiae deletion strains, locus YML124C, strain tub3, hits give low values 0.939 | S. cerevisiae deletion strains, locus YMR078C, strain ctf18, hits give low values 0.933 | S. cerevisiae deletion strains, locus YMR231W, strain pep5, hits give low values 0.931 | S. cerevisiae deletion strains, locus YMR263W, strain SAP30, hits give low values 0.93 | S. cerevisiae deletion strains, locus YNL067W, strain RPL9B, hits give low values 0.907 | S. cerevisiae deletion strains, locus YNL128W, strain TEP1, hits give low values 0.989 | S. cerevisiae deletion strains, locus YNL153C, strain GIM3, hits give low values 0.939 | S. cerevisiae deletion strains, locus YNL183C, strain NPR1, hits give low values 0.934 | S. cerevisiae deletion strains, locus YNL248C, strain rpa49, hits give low values 0.904 | S. cerevisiae deletion strains, locus YNL250W, strain rad50, hits give low values 0.934 | S. cerevisiae deletion strains, locus YNL271C, strain bni1, hits give low values 0.938 | S. cerevisiae deletion strains, locus YNL298W, strain CLA4, hits give low values 0.939 | S. cerevisiae deletion strains, locus YNL322C, strain KRE1 (second series), hits give low values 0.91 | S. cerevisiae deletion strains, locus YNL322C, strain KRE1, hits give low values 0.987 | S. cerevisiae deletion strains, locus YNR052C, strain pop2, hits give low values 0.949 | S. cerevisiae deletion strains, locus YOL006C, strain TOP1, hits give low values 0.64 | S. cerevisiae deletion strains, locus YOL012C, strain htz1 0.742 | S. cerevisiae deletion strains, locus YOL147C, strain pex11, hits give low values 0.937 | S. cerevisiae deletion strains, locus YOR061W, strain CKA2, hits give low values 0.986 | S. cerevisiae deletion strains, locus YOR069W, strain VPS5, hits give low values 0.987 | S. cerevisiae deletion strains, locus YOR080W, strain dia2, hits give low values 0.95 | S. cerevisiae deletion strains, locus YOR136W, strain idh2, hits give low values 0.956 | S. cerevisiae deletion strains, locus YOR144C, strain elg1, hits give low values 0.961 | S. cerevisiae deletion strains, locus YOR231W, strain MKK1, hits give low values 0.987 | S. cerevisiae deletion strains, locus YOR290C, strain snf2, hits give low values 0.867 | S. cerevisiae deletion strains, locus YOR316C, strain cot1, hits give low values 0.955 | S. cerevisiae deletion strains, locus YPL055C, strain LGE1, hits give low values 0.889 | S. cerevisiae deletion strains, locus YPL241C, strain CIN2, hits give low values 0.98 | S. cerevisiae deletion strains, locus YPL256C, strain CLN2, hits give low values 0.967 | S. cerevisiae deletion strains, locus YPR119W, strain clb2, hits give low values 0.949 | S. cerevisiae deletion strains, locus YPR141C, strain kar3, hits give low values 0.933 | S. cerevisiae deletion strains, locus YPR163C, strain tif3, hits give low values 0.946 | S. cerevisiae deletion strains, locus YPR167C, strain met16, hits give low values 0.96 | S. cerevisiae strains, strain wild type, hits give low values 0.949
active: S. cerevisiae deletion strains, locus YKL160W, strain elf1, hits give low values 0.875 | S. cerevisiae deletion strains, locus YKR001C, strain vps1, hits give low values 0.693 | S. cerevisiae deletion strains, locus YKR026C, strain gcn3, hits give low values 0.91 | S. cerevisiae deletion strains, locus YKR091W, strain srl3, hits give low values 0.907 | S. cerevisiae deletion strains, locus YLL001W, strain dnm1, hits give low values 0.825 | S. cerevisiae deletion strains, locus YLL026W, hits give low values 0.888 | S. cerevisiae deletion strains, locus YLL041C, strain sdh2, hits give low values 0.899 | S. cerevisiae deletion strains, locus YLR027C, strain aat2, hits give low values 0.878 | S. cerevisiae deletion strains, locus YLR221C, strain rsa3, hits give low values 0.841 | S. cerevisiae deletion strains, locus YLR258W, strain gsy2, hits give low values 0.873 | S. cerevisiae deletion strains, locus YLR262C, strain YPT6 (second series), hits give low values 0.433 | S. cerevisiae deletion strains, locus YLR268W, strain sec22, hits give low values 0.86 | S. cerevisiae deletion strains, locus YLR320W, strain mms22, hits give low values 0.635 | S. cerevisiae deletion strains, locus YLR342W, strain FKS1 (second series), hits give low values 0.661 | S. cerevisiae deletion strains, locus YLR342W, strain FKS1, hits give low values 0.605 | S. cerevisiae deletion strains, locus YLR370C, strain arc18, hits give low values 0.844 | S. cerevisiae deletion strains, locus YLR371W, strain rom2, hits give low values 0.886 | S. cerevisiae deletion strains, locus YLR418C, strain cdc73, hits give low values 0.765 | S. cerevisiae deletion strains, locus YML032C, strain rad52, hits give low values 0.905 | S. cerevisiae deletion strains, locus YML120C, strain ndi1, hits give low values 0.897 | S. cerevisiae deletion strains, locus YMR058W, strain fet3, hits give low values 0.881 | S. cerevisiae deletion strains, locus YMR125W, strain sto1, hits give low values 0.871 | S. cerevisiae deletion strains, locus YMR129W, hits give low values 0.922 | S. cerevisiae deletion strains, locus YMR205C, strain PFK2, hits give low values 0.793 | S. cerevisiae deletion strains, locus YMR223W, strain ubp8, hits give low values 0.902 | S. cerevisiae deletion strains, locus YMR307W, strain GAS1, hits give low values 0.319 | S. cerevisiae deletion strains, locus YNL071W, strain lat1, hits give low values 0.653 | S. cerevisiae deletion strains, locus YNL209W, strain ssb2, hits give low values 0.927 | S. cerevisiae deletion strains, locus YNL233W, strain BNI4, hits give low values 0.86 | S. cerevisiae deletion strains, locus YNL307C, strain MCK1, hits give low values 0.868 | S. cerevisiae deletion strains, locus YNR049C, strain mso1, hits give low values 0.905 | S. cerevisiae deletion strains, locus YOR001W, strain rrp6, hits give low values 0.853 | S. cerevisiae deletion strains, locus YOR070C, strain gyp1, hits give low values 0.9 | S. cerevisiae deletion strains, locus YOR083W, strain WHI5, hits give low values 0.862 | S. cerevisiae deletion strains, locus YOR106W, strain vam3, hits give low values 0.771 | S. cerevisiae deletion strains, locus YOR184W, strain ser1, hits give low values 0.817 | S. cerevisiae deletion strains, locus YOR265W, strain rbl2, hits give low values 0.902 | S. cerevisiae deletion strains, locus YOR270C, strain vph1, hits give low values 0.489 | S. cerevisiae deletion strains, locus YPL051W, strain arl3, hits give low values 0.725 | S. cerevisiae deletion strains, locus YPL078C, strain atp4, hits give low values 0.795 | S. cerevisiae deletion strains, locus YPL106C, strain sse1, hits give low values 0.792 | S. cerevisiae deletion strains, locus YPL240C, strain hsp82, hits give low values 0.914 | S. cerevisiae deletion strains, strain wtn01, hits give low values 0.871

Reference: PubChem BioAssay AID1159580 (chemical genetic matrix, 2015)
